The text below walks through data of PubChem BioAssay (NCATS).

Inconclusive results are not listed. Entries that show only a call come without a potency. Activity calls are given as the source filed them. The call rests on the fitted dose curve; in most records, active means well fitted curve in the direction sought with a large enough effect; inconclusive means small, poorly fitted or top-dose-only effect, or another doubt; inactive means no such curve, though single readings can be large; an effect the other way counts as inactive or inconclusive.

Assay [1] deals with Aldehyde dehydrogenase, mitochondrial (Homo sapiens) (UniProt P05091). Description: qHTS for Inhibitors of the Aldehyde Dehydrogenase Family (ALDH2) Primary screen (AID 2061308). Further: nearly all actives have a fitted effect of over 55% in size.
The target in assay [2] is Retinaldehyde dehydrogenase 3 (Homo sapiens) (UniProt P47895). Nature of the assay: qHTS for Inhibitors of the Aldehyde Dehydrogenase Family (ALDH1A3) Primary screen (AID 2061315). (qHTS replaces the single test concentration by a dilution series.)

`O=[N+]([O-])c1ccc([S+](=O)([O-])N2CCN([S+](=O)([O-])c3ccc4c(c3)OCCO4)CC2)c([N+](=O)[O-])c1`: the Potency entry in assay [1] and in assay [2] was “inactive” in each case.

Consider `COc1cc(F)c(S(=O)(=O)N2CCN(S(=O)(=O)c3ccco3)CC2)c(F)c1`, for which the Potency result in assay [1] and in assay [2] was “inactive” throughout.

For the compound `O=S(=O)(c1ccc2c(c1)OCCO2)C1CCN(S(=O)(=O)c2c(F)cccc2F)CC1`, the Potency entry in assay [1] and in assay [2] was “inactive” throughout.

With `O=c1c2ccccc2nc2sc(Nc3cccc(Br)c3)nn12`, the Potency result in assay [1] and in assay [2] was “inactive” in each case.

`COc1ccc(C2Nc3ccccc3C(=O)N2Cc2ccco2)cc1` (stereo not given): the Potency entry in assay [1] and in assay [2] was “inactive” throughout.

Regarding `CCCn1c(-c2ccc(F)cc2)nc2c(NCCCCN3CCCC3)nc(C)nc21`, the Potency entry in assay [1] and in assay [2] was “inactive” throughout.

As to `Cc1ccc(S(=O)(=O)Nc2cc(Br)ccc2C(=O)Nc2nc(-c3ccccc3)cs2)cc1`, the Potency entry in assay [1] and in assay [2] was “inactive” in each case.

For the compound `COc1ccc(C2Nc3ccccc3C(=O)N2Cc2ccccc2)cc1COc1c(C)cc(NC(C)=O)cc1C` (stereo not given), the Potency result in assay [1] and in assay [2] was “inactive” throughout.

On to `CC(O)c1cc2c(s1)c1cnn(Cc3ccccc3F)c(=O)c1n2C` (stereo not given), for which the Potency entry in assay [1] and in assay [2] was “inactive” each time.

In the case of `Cc1ccc(NS(=O)(=O)c2ccc3c(c2)CCC(=O)N3)cc1`, the Potency entry in assay [1] and in assay [2] was “inactive” in each case.

As for `CC(Nc1ccc([S+](=O)([O-])Nc2nccs2)cc1)c1ccccc1` (stereo not given), the Potency entry in assay [1] and in assay [2] was “inactive” throughout.

For `O=S(=O)(Nc1ccc(S(=O)(=O)Nc2nccs2)cc1)c1ccc2ccccc2c1`, the Potency result in assay [1] and in assay [2] was “inactive” each time.

On to `Cc1c(P(=S)(c2ccccc2)c2ccccc2)c2ccccc2n1C(=O)NCc1ccc(F)cc1`, for which the Potency entry in assay [1] and in assay [2] was “inactive” in each case.

For `COc1cccc(S(=O)(=O)Nc2cnccc2C(=O)Nc2nc(-c3ccccc3)cs2)c1`, the Potency entry in assay [1] and in assay [2] was “inactive” in each case.

Regarding `O=C1CCCC2=C1C(c1[nH]ncc1Cl)N=C(Nc1nc3cccc(Cl)c3o1)N2` (stereo not given), the Potency result in assay [1] and in assay [2] was “inactive” throughout.

As to `Cc1ccccc1-c1nnc(NC(=O)Nc2ccc3ccccc3c2)s1`, the Potency entry in assay [1] and in assay [2] was “inactive” throughout.

`O=C(Nc1ncc(Cc2ccc(C(F)(F)F)cc2)s1)c1ccc(-c2ccccc2)o1`: the Potency entry in assay [1] and in assay [2] was “inactive” throughout.

For the compound `O=S(=O)(c1ccc(Br)cc1)N1CCN(S(=O)(=O)c2ccc3c(c2)OCCO3)CC1`, the Potency result in assay [1] and in assay [2] was “inactive” in each case.

`COc1ccc(-c2nnc3n2N=C(c2c(OC)cccc2OC)CS3)cc1`: the Potency entry in assay [1] and in assay [2] was “inactive” in each case.

As for `Cc1cc(/C=C2/C(=O)Nc3ccccc32)cc(C)c1O`, the Potency entry in assay [1] and in assay [2] was “inactive” throughout.

In the case of `CCOC(=O)c1csc(-n2nc(-c3ccc(F)c(F)c3)c(Cc3ccc(S(N)(=O)=O)cc3)c2N)n1`, the Potency entry in assay [1] and in assay [2] was “inactive” in each case.

Take `O=C(NNc1nc2cc(F)ccc2n2cccc12)c1cnccn1`: the Potency entry in assay [1] and in assay [2] was “inactive” in each case.

Turning to `Cc1ccc(-c2csc3ncnc(Sc4nnnn4C)c23)cc1`, the Potency entry in assay [1] and in assay [2] was “inactive” each time.

Consider `Cc1cc(C)nc(NC(=S)N2CCN(c3cccc(C(F)(F)F)n3)CC2)c1`, for which the Potency entry in assay [1] and in assay [2] was “inactive” throughout.

Consider `Cc1ccccc1C(=O)N1CCc2cc(-c3nc(NC(=O)Cc4ccc5c(c4)OCCO5)sc3C)ccc21`, for which the Potency entry in assay [1] and in assay [2] was “inactive” in each case.

With `c1cncc(CNc2ncnc3ccc(-c4ccco4)cc23)c1`, the Potency result in assay [1] and in assay [2] was “inactive” throughout.

Turning to `O=C1Nc2ccccc2/C1=C\c1cc(Br)c(O)c(Br)c1`, the Potency entry in assay [1] and in assay [2] was “inactive” each time.

Take `O=S(=O)(c1ccc2c(c1)OCCO2)N1CCN(S(=O)(=O)c2ccc(F)c(F)c2F)CC1`: the Potency entry in assay [1] and in assay [2] was “inactive” in each case.

Regarding `O=C1CCc2cc(S(=O)(=O)NCc3ccccc3)ccc2N1`, the Potency entry in assay [1] and in assay [2] was “inactive” each time.

As to `NCCC(=O)Nc1cccc(-c2nn3c(=O)cc(N4CCNCC4)nc3s2)c1`, the Potency entry in assay [1] and in assay [2] was “inactive” each time.

With `O=C1C2=C(CN1c1ccccc1)NC(Nc1nc3ccccc3o1)=NC2c1ccccc1Cl` (stereo not given), the Potency entry in assay [1] and in assay [2] was “inactive” throughout.

As for `CCC(=O)NC(c1cc(Cl)c2cccnc2c1O)C1CC1` (stereo not given), the Potency result in assay [1] and in assay [2] was “inactive” in each case.

`N#CN1CCC(NS(=O)(=O)c2ccc(C(F)(F)F)cc2)C1` (stereo not given): the Potency result in assay [1] and in assay [2] was “inactive” in each case.

On to `COc1ccccc1C1=Nn2c(nnc2-c2ccccc2O)SC1`, for which the Potency result in assay [1] and in assay [2] was “inactive” each time.

As for `Cn1nnnc1Sc1ncnc2scc(-c3ccccc3F)c12`, the Potency result in assay [1] and in assay [2] was “inactive” each time.

With `Cc1ccnc(NC(=S)N2CCN(c3cccc(C(F)(F)F)c3)C2)c1`, the Potency result in assay [1] and in assay [2] was “inactive” throughout.

Consider `Cn1cccc1CN=C1NC2=C(C(=O)CCC2)C(c2[nH]ncc2Cl)N1` (stereo not given), for which the Potency result in assay [1] and in assay [2] was “inactive” each time.

Turning to `O=C(OCC#CCSc1nnc(-c2cccc3ccccc23)o1)c1cccc(C(F)(F)F)c1`, the Potency entry in assay [1] and in assay [2] was “inactive” each time.

Turning to `CC(C)(C)CNc1ncnc2ccc(-c3ccc(CO)o3)cc12`, the Potency result in assay [1] and in assay [2] was “inactive” in each case.

In the case of `Cc1cc(NC(=O)c2csc(NC(=O)Cc3ccc(Cl)c(Cl)c3)n2)no1`, the Potency entry in assay [1] and in assay [2] was “inactive” each time.
